# Data from PubChem BioAssay AID623877 (Johns Hopkins Ion Channel Center, 2012).
# Out of some 340,000 compounds screened, about 1,000 (0.29%) were called active. This is one part of a sample in which actives are shown more often than they occur.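 The calls were made as follows: active = fluorescence-ratio B-score plate-corrected deviation score at least 3 library SD below zero, with starting fluorescence score within 5 deviations; inactive = the rest.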
# Target: Anoctamin-1 (Mus musculus) (UniProt Q8BHY3)
# Assay: TMEM16A chloride channel activators or potentiators, primary screen, cell-based, HTS (AID 623877);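 as to B-score: channel opened by trigger with iodide after compound preincubation; score built on the fluorescence ratio of max minus min over baseline; more negative score means more quench and so TMEM16A activation or potentiation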
# Conditions: HEK293 TMEM16A/YFP-H148Q/I152L, iodide quench fluorescence, at 10 µM; stronger effect = lower value
# Chain of Anoctamin-1 (Mus musculus) (Q8BHY3 whole entry, looked up): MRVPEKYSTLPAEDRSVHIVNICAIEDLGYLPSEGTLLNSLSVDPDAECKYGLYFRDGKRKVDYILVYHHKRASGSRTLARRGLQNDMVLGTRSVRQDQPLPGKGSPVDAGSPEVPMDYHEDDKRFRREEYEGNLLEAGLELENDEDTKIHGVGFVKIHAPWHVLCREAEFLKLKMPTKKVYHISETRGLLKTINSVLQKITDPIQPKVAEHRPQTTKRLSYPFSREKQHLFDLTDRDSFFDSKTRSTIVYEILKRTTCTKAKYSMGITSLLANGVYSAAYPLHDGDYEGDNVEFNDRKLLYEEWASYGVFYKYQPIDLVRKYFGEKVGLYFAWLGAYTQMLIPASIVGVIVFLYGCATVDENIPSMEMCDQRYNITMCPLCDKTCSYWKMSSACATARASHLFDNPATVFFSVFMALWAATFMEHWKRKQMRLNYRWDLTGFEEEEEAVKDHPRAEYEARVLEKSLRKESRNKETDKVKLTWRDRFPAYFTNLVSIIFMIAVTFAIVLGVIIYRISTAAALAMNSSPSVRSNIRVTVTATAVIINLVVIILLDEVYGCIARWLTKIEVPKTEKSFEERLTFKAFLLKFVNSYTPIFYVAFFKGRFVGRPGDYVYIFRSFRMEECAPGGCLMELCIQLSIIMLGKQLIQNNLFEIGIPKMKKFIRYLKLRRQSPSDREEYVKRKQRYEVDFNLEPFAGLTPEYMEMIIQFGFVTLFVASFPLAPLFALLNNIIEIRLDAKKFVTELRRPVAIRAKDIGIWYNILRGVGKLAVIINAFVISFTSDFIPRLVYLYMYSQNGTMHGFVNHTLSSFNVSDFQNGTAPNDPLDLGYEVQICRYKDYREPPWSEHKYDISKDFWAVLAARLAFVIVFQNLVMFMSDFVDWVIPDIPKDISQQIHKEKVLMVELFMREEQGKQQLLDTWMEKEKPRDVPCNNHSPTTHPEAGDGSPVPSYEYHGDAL
row,SMILES,B-score
1,CCOC(=O)c1cc(NC(=O)SCC(=O)O)c(C)nc1C,inactive
2,COc1ccc(NC(=S)Nc2ccc(S(N)(=O)=O)cc2)c(C)c1,-4.58 (active)
3,O=C(C[n+]1cc(Br)cc2ccccc21)c1ccc(F)cc1,inactive
4,CCOC(=O)c1sc(/N=C/C2=C(O)CC(C)(C)CC2=O)c(C(=O)OCC)c1C,-35.4 (active)
5,CCn1c(SCC(=O)Nc2ccc3c(c2)OCCO3)nnc1-c1ccncc1,inactive
6,Cc1noc(C)c1S(=O)(=O)NCCc1ccc(S(N)(=O)=O)cc1,inactive
7,O=C(C1CCC1)N1CCN(S(=O)(=O)c2ccc([N+](=O)[O-])cc2)CC1,inactive
8,CCCCNCc1ccc(SC)cc1,inactive
9,CCn1c(COc2ccccc2)nnc1SCC(=O)Nc1ccc2c(c1)OCCO2,-32.9 (active)
10,COc1ccc(NC(=O)Cn2nnc(C(=O)NCCc3ccc(OC)c(OC)c3)c2N)cc1,inactive
11,O=C(CC(O)(C(F)(F)F)C(F)(F)F)Nc1ccc(Cl)c(Cl)c1,-12.9 (active)
12,CC(=O)Oc1ccc(OC(C)=O)c2c1C1C=CC2CC1,inactive
13,C=CC[C@H](CC(=O)N(CCO)Cc1ccccc1)C(=O)N[C@@H](COC(=O)[C@@H](CC=C)Cc1ccc(F)cc1)Cc1ccccc1,inactive
14,COc1ccc(C(CCN(Cc2ccc(OC)c(OC)c2)C(=O)CCl)c2ccccc2)cc1 (centres undefined),inactive
15,O=C(O)CC1(CC(=O)Nc2cccc(C(F)(F)F)c2)CCCC1,inactive
16,CCn1c(Cc2ccccc2)nnc1SCc1nc2ccccc2c(=O)[nH]1,inactive
17,Nc1nc(NC(=O)/C=C/c2ccccc2)nn1-c1ccccc1,inactive
18,CCC(C)n1[nH]c(=O)cc1N (centres undefined),inactive
19,Cn1c(=O)n(C)c2cc(S(=O)(=O)N3CCCc4ccccc43)ccc21,inactive
20,CCc1cccc(NC(=O)COC(=O)C2CCN(c3ccc(C(F)(F)F)cn3)CC2)c1,inactive
21,Cc1ccc(OCCCC(=O)Nc2ccc3c(c2)OCCO3)cc1,inactive
22,O=C(NCCCN1CCN(c2ccccc2F)CC1)C1CCC(=O)N1C1CCCCC1 (centres undefined),inactive
23,CCN(CC)S(=O)(=O)c1ccc(NC(=O)c2cccnc2Cl)c(NC(=O)c2cccnc2Cl)c1,-8.41 (active)
24,Cc1ccc2c(c1)C(c1ccccc1)N(C(=O)c1ccc(S(=O)(=O)N3CCOCC3)cc1)CC(=O)N2 (centres undefined),inactive
25,CCCSc1ncccc1C(=O)O,inactive

row,SMILES,B-score
1,CCc1ccc(-c2cc(C)no2)cc1S(=O)(=O)NCCc1ccc(S(N)(=O)=O)cc1,-4.67 (active)
2,CCC(NC(=O)C1CCCC1)c1ccc(C)cc1 (centres undefined),inactive
3,CSc1ccc(CNCCN2CCOCC2)cc1,-9.5 (active)
4,Cc1ccccc1OCCC(=O)OCC(=O)NCCc1ccc(S(N)(=O)=O)cc1,inactive
5,COc1ccc(N=C2C=CC(=O)O2)cc1,inactive
6,O=C1c2cccc3cccc(c23)N1CN1CCN(c2ccccn2)CC1,inactive
7,Cc1cccc(C)c1NC(=O)C1CCCN1C(=O)OC(C)(C)C (centres undefined),inactive
8,Nc1c(Cl)cc(-c2csc(N3CCCC3c3nc4cc(Cl)c(Cl)cc4n3CCOCCO)n2)cc1Cl (centres undefined),inactive
9,COCC1CCCN(Cc2nc(-c3ccc4c(c3)OCO4)no2)C1 (centres undefined),inactive
10,CCn1c(COc2c(C)cccc2C)nnc1SCc1nc2ccccc2c(=O)[nH]1,-4.66 (active)
11,NS(=O)(=O)c1ccc(NC(=O)COC(=O)c2c3c(nc4ccccc24)/C(=C\c2ccc4c(c2)OCO4)CCC3)cc1,inactive
12,CCC(C)NC(=O)CCCc1ccccc1 (centres undefined),inactive
13,O=C(O)c1cccc2c1C(=O)N(C1CCCCC1)C2,inactive
14,O=S(=O)(NC(=S)Nc1ccccc1)c1ccc(F)cc1,inactive
15,C[C@H](NC(=O)c1nc[nH]c1C(=O)N[C@@H](C)C(=O)OC(C)(C)C)C(=O)OC(C)(C)C,inactive
16,CCCCC(=O)NNC(=S)NC(=O)C(c1ccccc1)c1ccccc1,-5.16 (active)
17,Cc1cccc(Oc2c([N+](=O)[O-])c(=O)n(C)c3ccccc23)c1,inactive
18,O=C(Cc1ccc(Br)cc1)NCCN1CCOCC1,inactive
19,Nc1ncnc2c1cnn2C1CC(O)C(CO)O1 (centres undefined),inactive
20,CC(=O)Nc1ccc(S(=O)(=O)NC(C)C(=O)OCC(=O)NC2CCCC2)cc1 (centres undefined),inactive
21,O=C(c1c(F)cccc1Cl)N1CCN(c2ccccn2)CC1,inactive
22,O=C(NCCN1CCOCC1)c1cccc(S(=O)(=O)Nc2ccc(F)cc2)c1,inactive
23,CCn1c(SCC(=O)Nc2ccccc2F)nc2c(c1=O)SC(C)C2 (centres undefined),inactive
24,Cc1ccc(NC(=O)Cc2nc(COC(=O)C(C)NS(=O)(=O)c3ccc(C)cc3)cs2)cc1 (centres undefined),-5.62 (active)
